For 97 compounds, displacement results are on record in PubChem BioAssay AID432 (Sanford-Burnham Center for Chemical Genomics, 2006).

Screen size: about 64,000 compounds; about 15 (0.02%) were called active. How the calls were made is not given here. The list is a sample of the results. Results with a measured potency or affinity are listed apart.

The test deals with Bcl-2-related protein A1 (Mus musculus) (UniProt Q07440). The test is described as follows: displacement of Bid BH3 peptide from Bfl-1 – biochemical, fluorescence polarization, FITC-Bid, mouse, primary screen (AID 432). Conditions: at 20 µM, active compounds read high.
Chain of Bcl-2-related protein A1 (Mus musculus) (Q07440 whole entry, looked up): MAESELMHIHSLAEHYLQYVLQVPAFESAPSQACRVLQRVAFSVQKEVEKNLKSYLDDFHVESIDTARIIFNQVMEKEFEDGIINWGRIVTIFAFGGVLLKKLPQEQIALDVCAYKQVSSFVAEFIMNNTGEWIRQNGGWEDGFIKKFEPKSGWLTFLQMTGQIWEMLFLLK
On to `COC(=O)C(C)n1cnc2c(cnn2-c2ccc(Cl)cc2)c1=O` (configuration not stated), for which the displacement is 1.6% (inactive).
On to `CCCCCNC(=O)C(C#N)c1nc2ccccc2nc1N1CCCC1` (configuration not stated), for which the displacement was 34.3% (inactive).
On to `Cn1c(SCc2ccccc2Cl)nnc1-c1cnccn1`, for which the displacement was -5.3% (inactive).
Regarding `COc1ccccc1OC(=O)c1ccc(SC)cc1OC`, the displacement is -2.3% (inactive).
For the compound `Cc1cc(OCC(=O)Nc2cc(-c3nn4c(C)nnc4s3)ccc2C)ccc1Cl`, the displacement is 10% (inactive).
To `O=C1c2ccccc2C(Nc2ccc(S(=O)(=O)N3CCOCC3)cc2)N1c1cccnc1` (configuration not stated) belongs 8.2% (inactive); to `N#CC1=C(N)OC2=C(C(=O)CCC2)C1c1ccsc1` (configuration not stated), -2.3% (inactive).
Regarding `Cc1csc2ncc(C(=O)Nc3cccc(C(F)(F)F)c3)c(=O)n12`, the displacement was -2% (inactive).
The figure for `Cc1ccc(-n2cccc2C(=S)N=P(N(C)C)(N(C)C)N(C)C)cc1` is 22.3% (inactive); for `Cc1ccccc1OCC(=O)NCCN(C)C` it is -12% (inactive).
Turning to `CCCN1Cc2cccc(C(=O)Nc3ccc4c(c3)OCO4)c2C1=O`, the displacement was -7.1% (inactive).
For `COc1ccc(CCNC(=O)CSc2nnc(Cn3c(=O)sc4ccccc43)n2C)cc1OC`, the displacement is 4.6% (inactive).
With `O=C(c1ccc(Br)o1)N(Cc1ccccc1)c1ccccn1`, the displacement was -6.6% (inactive).
Consider `Cn1c(=O)[nH]c(=O)c2c1nc(N1CCN(c3ccccc3)CC1)n2CCSc1ncccn1`, for which the displacement is 4.5% (inactive).
Regarding `Fc1ccc(-c2nnc3ccc(N4CCCC4)nn23)cc1`, the displacement is -8.2% (inactive).
Regarding `FC(F)(F)c1cccc(N2CCN(c3ccc4nnc(-c5ccccc5)n4n3)CC2)c1`, the displacement is 0.4% (inactive).
The figure for `COc1ccc2cnn(CCOc3ccccc3)c(=O)c2c1OC` is -3.4% (inactive); for `CCCn1c(SCC(=O)NCc2ccco2)nc2c1c(=O)n(C)c(=O)n2C` it is -5.1% (inactive).
As for `CCOC(=O)C(NC(C)=O)(Nc1ccc(S(=O)(=O)Nc2onc(C)c2C)cc1)C(F)(F)F` (configuration not stated), the displacement is -2.1% (inactive).
On to `Cc1ccc(Nc2nc(C)cc(C)n2)c(Br)c1`, for which the displacement was -3.3% (inactive).
For the compound `CC(C)(C)NC(=O)NC(=O)COC(=O)C1CC(=O)N(Cc2ccccc2)C1` (configuration not stated), the displacement was -5.1% (inactive).
As for `CCCCCOc1ccc(/C=c2\sc3ncnn3c2=O)cc1`, the displacement is -9% (inactive).
Regarding `Cc1csc(NC(=O)CSc2nnc(-c3ccco3)n2C)n1`, the displacement is -7.7% (inactive).
For the compound `COC(=O)c1[nH]c2ccc(C)cc2c1NC(=O)CN1CCCCC1C` (configuration not stated), the displacement is -1.2% (inactive).
The figure for `COc1ccccc1CNc1ncnc2c1cnn2-c1ccccc1` is -2.9% (inactive).
Turning to `CN(C(=O)COC(=O)COc1ccccc1F)C1CCS(=O)(=O)C1` (configuration not stated), the displacement is -1.5% (inactive).
As for `C=CCn1c(C)cc(C(=O)CSc2nnc(NCc3ccccc3)s2)c1C`, the displacement is 3.3% (inactive).
The figure for `CCOc1ccccc1C(=O)NCc1ccc2c(c1)OCO2` is 2.9% (inactive); for `COc1ccc(NC(=O)C23CCC(C)(C(=O)C2)C3(C)C)cc1` (configuration not stated) it is -1.2% (inactive); for `COC(=O)c1cn(C(=O)OC)c2ccccc12` it is -6.7% (inactive).
Turning to `Oc1ccc(C=Nc2cccc3ncccc23)c(O)c1`, the displacement was 4.8% (inactive).
`Nc1ccc2ncccc2c1`: the displacement was -3.5% (inactive).
With `COc1ccc(-c2nnc3sc(-c4ccccc4OC)nn23)cc1`, the displacement was 0.2% (inactive).
For `COc1cccc(OC)c1-c1nn2c(-c3ccco3)nnc2s1`, the displacement was -0.8% (inactive).
As for `CCOc1ccc(-c2nnc3sc(-c4c(OC)cccc4OC)nn23)cc1`, the displacement is 7.5% (inactive).
For the compound `COc1cccc(OC)c1-c1nn2c(-c3ccccc3Cl)nnc2s1`, the displacement is -6.5% (inactive).
For `CSc1nnc(-c2ccccc2)n1C`, the displacement was -1.8% (inactive).
The figure for `CCC(=O)N1CCc2cc(S(=O)(=O)CCC(=O)NCc3cccs3)ccc21` is 3.1% (inactive).
For the compound `CC(=O)Nc1ccc(NCC(O)COc2ccccc2)cc1` (configuration not stated), the displacement was 9.6% (inactive).
On to `CC(=O)N1CCc2cc(S(=O)(=O)NCCC(=O)N3CCN(c4ccccn4)CC3)ccc21`, for which the displacement was 0.4% (inactive).
The figure for `Cc1cc(=O)n2ncnc2n1COCCO` is -8.2% (inactive); for `Cc1cc(NC(=O)CCS(=O)(=O)c2nc(-c3ccccc3)cc(C(F)(F)F)n2)no1` it is -3% (inactive).
On to `CCOC(=O)c1cnn2c(C)cc(-c3ccc(F)cc3)nc12`, for which the displacement is -7.8% (inactive).
Regarding `CCOC(=O)CCS(=O)(=O)c1nc(-c2ccccc2)cc(C(F)(F)F)n1`, the displacement was 37.1% (inactive).
To `COCC(C)NC(=O)CCS(=O)(=O)c1nc(-c2ccc(OC)cc2)cc(C(F)(F)F)n1` (configuration not stated) belongs 6.4% (inactive); to `COc1cc(OC)c(C2Oc3nc(SC)nnc3-c3ccccc3N2C(C)=O)cc1OC` (configuration not stated), 3.4% (inactive); to `CCC(=O)N1c2ccccc2-c2nnc(SC)nc2OC1c1ccc(OC)c(OC)c1` (configuration not stated), 0.1% (inactive).
As to `CC(=O)NC1C(=O)N=C(SCC(=O)NCc2ccccc2)NC1=O` (configuration not stated), the displacement is 1.1% (inactive).
In the case of `O=c1n(-c2ccccc2)c(=O)n(Cc2ccccn2)n1Cc1ccccn1`, the displacement is -5.3% (inactive).
On to `Cc1nc2ccc(S(=O)(=O)Nc3ccccc3C)cc2s1`, for which the displacement was -3.4% (inactive).
The figure for `COc1ccc2c3c(cccc13)OCC2=O` is 12.2% (inactive).
To `COc1ccc(C(C)=O)c2c(O)cccc12` belongs -0.9% (inactive); to `CCn1c(N)c(C(=O)NC)sc1=S`, -2% (inactive); to `Cc1ccc(-c2nnc(COc3cccc(-n4cnnn4)c3)o2)cc1`, -4.7% (inactive).
For `C=CCn1cc(C(=O)NCCOC)c(=O)c2cc(S(=O)(=O)N(CC)CC)ccc21`, the displacement is 1.1% (inactive).
With `O=C(NC1CCCCNC1=O)c1ccc(Cl)cc1` (configuration not stated), the displacement was -4% (inactive).
As for `CC1(C)CC(=O)C(C=NCCN2CCN(C(=O)CC3CCCC3)CC2)=C(O)C1`, the displacement is -1.8% (inactive).
On to `O=C1CSC(c2cn(-c3ccccc3)nc2-c2cc3ccccc3oc2=O)N1Cc1ccco1` (configuration not stated), for which the displacement was -5.3% (inactive).
In the case of `COc1ccc(S(=O)(=O)N[C@@H](CC(C)C)C(=O)O)cc1`, the displacement is -6% (inactive).
In the case of `Cc1nc2c(c(=O)n1Cc1ccccc1Cl)c1nc3ccccc3nc1n2Cc1ccco1`, the displacement was -10.7% (inactive).
As for `N#Cc1c(NC(=O)CSc2nc(-c3ccco3)cc(C(F)(F)F)n2)sc2c1CCCC2`, the displacement is -0.1% (inactive).
Take `COc1ccc(C(=O)N2CCN(c3nnnn3-c3ccccc3)CC2)cc1OC`: the displacement is 3.7% (inactive).
Take `Cc1cc(Nc2c(C)cccc2C)n2nc(C)nc2n1`: the displacement is -2.1% (inactive).
The figure for `COC(=O)c1ccc(C2C(C(=O)Nc3ccc(C)cc3C)=C(C)Nc3ncnn32)cc1` (configuration not stated) is -1.9% (inactive).
Regarding `CCOC(=O)CN1C(=O)C(C)(C)Oc2ccc(C(=O)NC(C)(C)CC)cc21`, the displacement was -6.4% (inactive).
As for `Cc1cc(C)cc(N2CC34C=CC(O3)C(C(=O)OCC(=O)NCc3ccco3)C4C2=O)c1` (configuration not stated), the displacement is -10.1% (inactive).
Regarding `Cc1nc2scc(-c3ccccc3)c2c(=O)n1N`, the displacement was -4% (inactive).
Turning to `COc1ccc(S(=O)(=O)Cc2ccc(C(=O)N3CCN(c4ccc(Cl)cc4)CC3)o2)cc1`, the displacement is -2.7% (inactive).
In the case of `Nc1nc(-c2cccc(NS(=O)(=O)c3ccccc3)c2)cs1`, the displacement is 5.8% (inactive).
For `CN(C)c1nc(NCc2ccccc2)nc(Oc2ccc(=O)[nH]n2)n1`, the displacement was -7.2% (inactive).
With `COc1cc(C(c2nnnn2C2CCCC2)N2CCc3ccccc3C2)ccc1O` (configuration not stated), the displacement is -5.3% (inactive).
Turning to `Cc1ccnc(NS(=O)(=O)c2ccc(NC(=O)C3CCCCC3C(=O)O)cc2)n1` (configuration not stated), the displacement was -3.9% (inactive).
On to `Cc1csc(NC(=O)CCn2c(=O)oc3ccccc32)n1`, for which the displacement is 2.1% (inactive).
In the case of `O=C1CC(N(Cc2ccco2)C(=O)Nc2ccc(F)cc2)C(=O)N1c1ccc(F)cc1` (configuration not stated), the displacement is 1.2% (inactive).
With `CCOc1ccc(OCC)c(NC(=O)CSc2nnc(-c3cccnc3)o2)c1`, the displacement was -6% (inactive).
`CCOC(=O)C1CCN(C2CC(=O)N(c3cccc(Cl)c3)C2=O)CC1` (configuration not stated): the displacement is 5.3% (inactive).
As for `CCN(CC)C(=O)CSC1=C(C#N)C(c2cccs2)C=C(C)N1` (configuration not stated), the displacement is 4.6% (inactive).
Consider `O=C(NCCN1C(=O)C2C3C=CC(C3)C2C1=O)NCc1ccccc1` (configuration not stated), for which the displacement is 8.8% (inactive).
Consider `CCOC(=O)C1CCCN(C(=O)c2cn(C)c3ccc(S(=O)(=O)N(C)C)cc3c2=O)C1` (configuration not stated), for which the displacement was -2.5% (inactive).
The figure for `COc1cccc(NC(=O)c2ncn[nH]2)c1` is -5.2% (inactive); for `O=C(O)c1ccc(COc2c(F)c(F)cc(F)c2F)cc1` it is -4% (inactive); for `CCOCCn1c(SCc2cccc(C)c2)nc2c1c(=O)[nH]c(=O)n2C` it is 2.1% (inactive).
With `O=C(OCc1cccc2ccccc12)c1ccc2c(=O)[nH]c(CN3CCOCC3)nc2c1`, the displacement was -1.5% (inactive).
As for `Cc1cc2cc(C(c3nnnn3Cc3ccco3)N3CCc4ccccc43)c(=O)[nH]c2cc1C` (configuration not stated), the displacement is 6.1% (inactive).
On to `CCOC(=O)Cc1nnc(NC(=O)c2cccc(OCC)c2)s1`, for which the displacement was -3.8% (inactive).
For `CCn1cc(Cl)c(C(=O)Nc2nc3ccccc3n2CCN2CCCCC2)n1`, the displacement is 7.6% (inactive).
With `O=C(Nc1c(C(=O)N2CCCCC2)cnn1-c1ccccc1)c1ccccc1`, the displacement is 1.1% (inactive).
The figure for `O=C1CCCCCN1C(=O)c1cccc(C(=O)N2CCCCCC2=O)c1` is -3.4% (inactive); for `CCOCC(=O)N1CCCC(C(=O)OCC)C1` (configuration not stated) it is 5.1% (inactive); for `COC(=O)c1cc(=O)[nH]c(SCc2cccc(C)c2)n1` it is -9.3% (inactive).
To `CC(C)CCNC(=O)NC(=O)COc1ccccc1C#N` belongs -1.9% (inactive).
For the compound `CCCS(=O)(=O)N1CCCC(C(=O)NCCN(CC)c2ccccc2)C1` (configuration not stated), the displacement is -0.1% (inactive).
For the compound `CCCN1C(=O)CC(c2ccco2)Sc2ccccc21` (configuration not stated), the displacement was -8.4% (inactive).
`CN(C)S(=O)(=O)c1ccc(C(=O)Nc2ccc(F)cc2F)cc1`: the displacement is -3.7% (inactive).
Regarding `O=S(=O)(c1ccccc1)c1cccc(S(=O)(=O)N2CCCCC2)c1`, the displacement was -8.3% (inactive).
On to `CC1=C(C(N)=O)C(c2cccc(O)c2)n2nc(CCCO)nc2N1` (configuration not stated), for which the displacement was -2.3% (inactive).
The figure for `O=C(c1ccccc1S(=O)(=O)NCc1ccccc1)N1CCCCC1` is -2.9% (inactive).
